In all, about 420,000 compounds went through this assay and about 64,000 (15%) were called active. Inconclusive results (about 27%) are left out. Calls come from the whole dose curve; as a rule, active = well fitted inhibition curve with a large enough effect; inconclusive = small, poorly fitted or top-dose-only effect; inactive = flat fitted curve, though single readings scatter. Only a sample is shown. Where a call stands in place of a potency, no number is given.
Test: qHTS for Inhibitors of human tyrosyl-DNA phosphodiesterase 1 (TDP1): qHTS in cells in absence of CPT; note: nearly all actives have a fitted effect of over 55% in size
Settings: DT40 Tdp1-/- hTDP1 cells, no CPT, ATP luminescence, 48 h; activity change, negative = growth inhibition: at 46.2 µM (top of the series)
Outline: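 Luminescent ATP content (CellTiter-Glo) served as the growth readout. Knockout chicken DT40 cells expressing human TDP1 were exposed to compounds without camptothecin for a minimum 48 hr at 37 °C.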
In the case of `O=C(O)c1ccccc1-c1ccccc1C(=O)NCCc1ccccc1`, the Potency is reported as “inactive”. For `C/C(=N\N)c1c(-c2ccccc2)c2cc(Br)ccc2[nH]c1=O`, the Potency was “inactive”. In the case of `CC(C)Oc1ccc(C2NC(=O)NC2=O)cc1` (stereo unspecified), the Potency is reported as “inactive”. With `O=C(N[C@@H](Cc1c[nH]c2ccccc12)C(=O)O)OCC1c2ccccc2-c2ccccc21` the Potency was “inactive”. With `COc1ccccc1NS(=O)(=O)N(C)C` the Potency was “inactive”. For `CC1(C)Cc2ccccc2-c2[nH]c(=S)[nH]c(=O)c21`, the Potency was “inactive”. For `COc1ccc(CN2CC(C(=O)NCCc3ccc(Cl)cc3)CC2=O)cc1` (stereo unspecified), the Potency was “inactive”. With `Cc1ccccc1OCCC(=O)OCC(=O)NCCc1ccc(S(N)(=O)=O)cc1` the Potency was “inactive”. For `COc1ccc(OC)c(CCNC(=O)CCn2ccc3cc(S(=O)(=O)N4CCCC4)ccc32)c1`, the Potency was “inactive”. In the case of `Cc1cnc(CNc2ncncc2-c2ccccc2Cl)cn1`, the Potency is reported as “inactive”. For `CCOc1ccc(NC(=O)CSc2nncn2C)cc1`, the Potency was “inactive”. In the case of `O=C(N/N=C/c1ccc(Br)o1)c1cncc(Br)c1`, the Potency is reported as “inactive”. In the case of `COc1ccc(-n2nnnc2CNC(=O)c2ccc3ccccc3c2)cc1`, the Potency is reported as “inactive”. For `Cc1ccc2c(=O)c(C(=O)c3ccc(F)cc3)cn(CC(=O)NC3CCCCC3)c2n1`, the Potency was “inactive”. In the case of `Cc1ccc2cc(CCNC(=O)c3c(-c4ccccc4Cl)noc3C)c(=O)[nH]c2c1`, the Potency is reported as 18.4 µM (active). With `Nc1nc(/C(=C/CC(=O)O)C(=O)N[C@@H]2C(=O)N3C(C(=O)O)=CCS[C@H]23)cs1` the Potency was “inactive”. For `COc1ccccc1C(=O)Nc1cccc(C(=O)N2CCOCC2)c1`, the Potency was “inactive”. In the case of `Cn1c(=N)n(CC(O)c2cccs2)c2ccccc21` (stereo unspecified), the Potency is reported as “inactive”. For `CN(Cc1ccccc1)c1ccc(/C=C/c2ccnc3ccccc23)cc1`, the Potency was 12.6 µM (active). For `CCOc1ccc(N(C)S(=O)(=O)c2cnc[nH]2)cc1`, the Potency was “inactive”. For `Cc1ccc(CNC(=O)C2CC(=O)N(C3CCCCCCC3)C2)cc1` (stereo unspecified), the Potency was “inactive”. For `O=C(COC(=O)Cn1[nH]c(=O)c2ccccc2c1=O)Nc1ncc(Cl)cc1Cl`, the Potency was “inactive”. With `Cc1cccc(CN2CCC(n3nccc3NC(=O)c3ccccc3C)CC2)n1` the Potency was “inactive”. In the case of `O=C(Nc1nnc(-c2ccccc2)o1)c1cccc(S(=O)(=O)N2CCOCC2)c1`, the Potency is reported as 16.4 µM (active). With `Cc1cccc(-n2c(SCC(=O)Nc3cccc(S(=O)(=O)NC4=NCCCCC4)c3)nc3ccccc3c2=O)c1C` the Potency was 16.4 µM (active). For `S=C(NCc1ccc2c(c1)OCO2)NCc1ccco1`, the Potency was “inactive”. With `CCOc1c(Cl)cc(/C=N/O)cc1OC` the Potency was “inactive”. In the case of `CN(CC(=O)Nc1c(Cl)cccc1Cl)C(=O)CNC(=O)C1CCCCC1`, the Potency is reported as “inactive”. With `COc1ccc(Cl)cc1NC(=O)CSc1nc(-c2cccs2)cc(C(F)(F)F)n1` the Potency was 20.6 µM (active). For `COc1ccc(-c2nn3c(=O)cc(CN4CCN(C(=O)c5ccc(OC)c(OC)c5)CC4)nc3s2)cc1`, the Potency was “inactive”. With `Cn1c(=O)c2[nH]c(NCC3CCCO3)nc2n(-c2ccccc2)c1=O` (stereo unspecified) the Potency was “inactive”. In the case of `O=c1c(F)cn(C2CCCO2)c(=O)n1Cc1ccccc1Cl` (stereo unspecified), the Potency is reported as “inactive”. With `CCN1CCc2nc(NC(=O)c3cc(F)c(F)cc3Cl)sc2C1` the Potency was “inactive”. With `COC(=O)c1cc(NC(=O)c2ccco2)ccc1N1CCOCC1` the Potency was “inactive”. In the case of `CCC(C(=O)N1CCN(S(=O)(=O)c2sc(C(=O)O)c(C)c2C(=O)O)CC1)c1ccccc1` (stereo unspecified), the Potency is reported as “inactive”. With `Cn1cc(CCC(=O)NC2CC2)c2ccccc21` the Potency was “inactive”. With `COc1cccc(C(O)Cc2nc3ccccc3n2C)c1OC` (stereo unspecified) the Potency was “inactive”. For `COc1ccc(C2CC(c3cccs3)=NN2C(=O)CCC(=O)O)cc1OC` (stereo unspecified), the Potency was “inactive”. With `Cc1cc(=O)n2nc(N3CCCC(C(=O)NCc4ccc(Cl)cc4)C3)sc2n1` (stereo unspecified) the Potency was “inactive”. With `Clc1ccccc1-c1cc(COc2ccc3ccccc3c2)no1` the Potency was “inactive”. With `COc1ccc(-c2cc(=O)oc3cc(OCC(=O)N(C)C4CCS(=O)(=O)C4)ccc23)cc1` (stereo unspecified) the Potency was “inactive”. In the case of `Cc1cccc(NC(=O)c2cccc(C(F)(F)F)c2)c1`, the Potency is reported as “inactive”. With `CCOc1ccc(CCNC(=O)CN2C(=O)NC3(CCc4ccccc43)C2=O)cc1OCC` (stereo unspecified) the Potency was “inactive”. For `CCCNC(=O)C1(C)CCN1C(=O)Cc1ccc(-c2ccccc2)cc1` (stereo unspecified), the Potency was 9.2 µM (active). With `COc1ccc(CC(N)c2csc(NC(=O)Nc3ccc(C(C)C)cc3)n2)cc1` (stereo unspecified) the Potency was 6.51 µM (active). For `CCc1nn(CC(=O)NCC(C)c2ccccc2)c(=O)c2cc3occc3n12` (stereo unspecified), the Potency was “inactive”. In the case of `COc1ccc(-c2csc(NC(=O)c3ccc(N4C(=O)CCC4=O)cc3)n2)cc1OC`, the Potency is reported as “inactive”. For `CC(C)Oc1ccc(C(=O)NC(C)(C)CO)cc1`, the Potency was “inactive”. In the case of `COc1ccc(CN2[C@@H](CC(=O)O)c3cc(F)ccc3S2(=O)=O)cc1`, the Potency is reported as “inactive”. With `O=C(COc1ccc(Cl)cc1)NCCSc1ccccc1` the Potency was “inactive”. For `N#Cc1ccc(OCC(=O)Nc2nc(-c3ccccn3)cs2)cc1`, the Potency was 1.64 µM (active). For `COc1ccccc1-c1ccnc(-n2ncc(C(=O)NCCCN3CCOCC3)c2C)n1`, the Potency was “inactive”. With `CC1(C)C=C2[C@H]3CC[C@@H]4[C@@]5(C)CCC(=O)C(C)(C)[C@@H]5CC[C@@]4(C)[C@]3(C)CC[C@@]2(C(=O)O)CC1` the Potency was 8.2 µM (active). For `Cc1cccc(OP(=O)(Nc2c(C)n(C)n(-c3ccccc3)c2=O)Oc2cccc(C)c2)c1`, the Potency was “inactive”. With `Cc1nc2cnc(Nc3ccccc3)nc2n(Cc2ccc(F)cc2)c1=O` the Potency was “inactive”. In the case of `COC(=O)c1sc2[nH]c(=S)n(N)c(=O)c2c1C`, the Potency is reported as “inactive”. With `CCc1nc2ccc(C(=O)N(C)Cc3ccco3)cn2c1N(C)C(=O)Cc1ccccc1` the Potency was “inactive”. For `CN(C)CCNC(=O)c1ccc(Cl)c2cc3ccccc3nc12`, the Potency was 0.146 µM (active). For `FC(F)(F)c1cccc(-c2nc(COc3ccc(Cl)cc3Cl)no2)c1`, the Potency was “inactive”. With `Cc1cccc2c1N(CCOc1ccccc1)C(=O)C2=O` the Potency was 1.3 µM (active). For `O=C(Nc1ncccc1O)c1ccc(C(=O)c2ccccc2)cc1`, the Potency was 23.1 µM (active). With `Cc1nn(-c2ccccc2)c2sc(C(=O)N(Cc3ccco3)C(C)C(=O)NC(C)(C)C)cc12` (stereo unspecified) the Potency was 14.6 µM (active). In the case of `Cc1cc(C)nc(SCc2nnc(SCC(=O)Nc3ncc(C)s3)n2Cc2ccco2)n1`, the Potency is reported as “inactive”. With `CCc1nc(SCC(=O)Nc2ccccc2OC)n[nH]1` the Potency was “inactive”. With `OCc1nc(CO)n(Cc2ccccc2)n1` the Potency was “inactive”. In the case of `CC(C)(C)OC(=O)CNC(=O)c1[nH]cnc1C(=O)N[C@@H](CCCCN)C(=O)OC(C)(C)C`, the Potency is reported as “inactive”. With `Cc1oc2cc(Br)c(O)c(Br)c2c1C(=O)c1ccccc1` the Potency was “inactive”. With `CC1C(c2ccccc2)=[N+]([O-])C2(CCCC2)N1O` (stereo unspecified) the Potency was “inactive”. In the case of `O=C(Nc1ccncc1)c1cc2ccccc2o1`, the Potency is reported as 8.2 µM (active). In the case of `O=S(=O)(O)c1nc2ccccc2n1Cc1ccc(Cl)cc1Cl`, the Potency is reported as “inactive”. For `Cc1cccc(C)c1OCC(=O)NC(Cc1c[nH]c2ccccc12)C(=O)O` (stereo unspecified), the Potency was “inactive”. With `CCN(CC)CCNC(=O)Cn1ncc2c3ccccc3n(Cc3ccccc3C)c2c1=O` the Potency was 25.9 µM (active). With `O=C(COc1ccc(F)cc1)N(CC1=CCS(=O)(=O)C1)c1ccccc1` the Potency was “inactive”. In the case of `CCOC(=O)C1CCN(S(=O)(=O)c2ccc3c(c2)N(C)C(=O)CC(=O)N3C)CC1`, the Potency is reported as “inactive”. With `Cc1ccc(S(=O)(=O)N2CCN(CC(=O)N/N=C/c3ccc(Br)s3)CC2)cc1` the Potency was 14.6 µM (active). For `COc1cccc(NC(=O)NCc2ccc(F)cc2)c1`, the Potency was “inactive”. With `CN(C)/C=C/C(=O)c1cnc2sccn2c1=O` the Potency was “inactive”. For `CC(=O)NCCn1c(SCC(=O)Nc2ccc(C)cc2)nc2ccccc2c1=O`, the Potency was “inactive”. With `O=C(NCc1ccc(Cl)c(Cl)c1)c1cccnc1` the Potency was “inactive”. For `Cc1cccc(-n2ncc(C(=O)N3CCC(C)CC3)c2C2CCN(C(=O)OC(C)(C)C)CC2)c1`, the Potency was “inactive”. With `CCOC(=O)c1ccc(N2C(=O)c3n[nH]c(C)c3C2c2ccc(O)c(OC)c2)cc1` (stereo unspecified) the Potency was 18.4 µM (active). With `COc1ccccc1CNC(=O)c1ccc(-n2c(C)cc3c2CCCC3)cc1` the Potency was 14.6 µM (active). With `Cc1ccc(S(=O)(=O)N(Cc2ccc(Cl)cc2)c2ccccc2C(=O)NCc2cccnc2)cc1` the Potency was 23.1 µM (active). With `COc1cc(C(=O)Nc2cc(C(F)(F)F)ccc2-n2cncn2)cc(OC)c1OC` the Potency was “inactive”. In the case of `COc1cccc(CNC(=O)c2ccc3c(c2)sc2nc(-c4cccc(OC)c4)cn23)c1`, the Potency is reported as 4.11 µM (active). In the case of `Cc1ccc2c(=O)c(C(=O)c3cccc(Cl)c3)cn(CC(=O)NCc3ccccc3)c2n1`, the Potency is reported as “inactive”. With `CCc1nc2ccc(C(=O)Nc3ccc(OC)c(OC)c3)cn2c1N(C)C(=O)c1cccc(OC)c1` the Potency was “inactive”. In the case of `Cc1nc2cnc(N3CCN(C)CC3)nc2n(C[C@H]2CCCO2)c1=O`, the Potency is reported as “inactive”. For `COc1ccc(N2CC(C(=O)NCCS(=O)(=O)N3CCN(c4ccccc4)CC3)CC2=O)cc1` (stereo unspecified), the Potency was “inactive”. With `CCOc1ccc(C(=O)NC(=S)Nc2ccc(NC(=O)C(C)C)cc2)cc1[N+](=O)[O-]` the Potency was “inactive”. With `COc1ccc(C)cc1NC(=O)CN(C)S(=O)(=O)c1ccc2c(c1)n(C)c(=O)c(=O)n2C` the Potency was “inactive”. For `Cc1cc(NC(=O)CSc2nc3ccccc3n2CC(C)C)no1`, the Potency was “inactive”. In the case of `CC(=O)OC(C(=O)NCCc1ccccc1)c1cccnc1` (stereo unspecified), the Potency is reported as “inactive”. With `CC1(C(=O)NS(=O)(=O)c2cccc(F)c2)CCN1C(=O)c1cccc2ccccc12` (stereo unspecified) the Potency was “inactive”. With `CCOc1ccccc1NC(=O)CSc1ncc(S(=O)(=O)c2ccc(C(C)(C)C)cc2)c(=O)[nH]1` the Potency was “inactive”. In the case of `Cc1ccc(Cl)cc1N1CCN(S(=O)(=O)c2cc3[nH]c(=O)c(=O)[nH]c3cc2C)CC1`, the Potency is reported as “inactive”. With `CCOc1c(OC)cc(C2C(C#N)=C(N)Oc3n[nH]c(-c4ccncc4)c32)cc1OC` (stereo unspecified) the Potency was “inactive”. In the case of `O=C(NCC(c1cccnc1)N1CCc2ccccc21)c1cccc(C(F)(F)F)c1` (stereo unspecified), the Potency is reported as 14.6 µM (active). In the case of `COc1ccc2oc(=O)c(C(=O)N3CCCC3)cc2c1`, the Potency is reported as “inactive”. In the case of `CC(C)(C)Nc1c(N)c(=O)oc2ccccc12`, the Potency is reported as “inactive”. For `CC(C)C(=O)Nc1nnc(Sc2ccc(N(C)C)cc2)s1`, the Potency was “inactive”. For `O=C(CN1CCCCCC1)NCCN1C(=O)S/C(=C\c2ccccc2Cl)C1=O`, the Potency was “inactive”. For `Cc1cc(O)c(C(c2ccccc2)N2CCN(c3ccccc3F)CC2)c(=O)n1Cc1ccco1` (stereo unspecified), the Potency was “inactive”. For `CC1(C)OC(=O)C2=C(C[C@@H](C3CC3)O[C@H]2c2ccc(Cl)cc2)O1`, the Potency was “inactive”. In the case of `CCS(=O)(=O)Nc1cc(C(=O)N2C[C@@H](C)O[C@@H](C)C2)c2c(c1)nc(-c1ccccc1)n2C`, the Potency is reported as “inactive”. For `COc1cccc2c(=O)n(CC(=O)N3CCCCCC3)ccc12`, the Potency was “inactive”.

— PubChem BioAssay AID686978 (National Center for Advancing Translational Sciences (NCATS), 2013)
Potency is the fitted concentration of half-maximal effect.
